Assay [1] can be described thus: qHTS profiling for inhibitors of Plasmodium falciparum (3D7) proliferation (AID 743322; call rule not given here;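 note: infected erythrocytes exposed to compound for 72 h before lysis; 100% = DMSO vehicle wells and 0% = 0.29 µM artemisinin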). The note with it: P. falciparum 3D7 proliferation; at 28.7 µM (top of the series) unless noted. Summed up:
(§1)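 Erythrocytes infected with P. falciparum (0.3% parasitemia, 2.5% hematocrit) incubated with compounds 72 h at 37 C, 5% CO2. Lysis with saponin/Triton buffer containing SYBR Green I, overnight at room temperature in the dark; DNA fluorescence (485/535 nm) normalised to 0.29 uM artemisinin and DMSO.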

A short description of assay [2]: qHTS profiling for inhibitors of Plasmodium falciparum (DD2) proliferation (AID 743323; call rule not given here). The note with it: lower = more inhibition; at 28.7 µM (top of the series) unless noted. Summed up: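 Parasite DNA quantified by SYBR Green fluorescence (ex 485, em 535 nm) after saponin/Triton lysis and overnight dark incubation. Cultures: 0.3% parasitemia, 2.5% hematocrit, 72 h, 37 C; data scaled between DMSO and 0.29 uM artemisinin.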
On the technique in general: Quantitative high-throughput screening tests each substance at several concentrations.

Assay [3] in a line: qHTS profiling for inhibitors of Plasmodium falciparum (HB3) proliferation (AID 743324).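 Note: 100% = DMSO vehicle wells and 0% = artemisinin-treated control wells.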 The note with it: Plasmodium falciparum HB3 blood-stage proliferation; at 28.7 µM (top of the series) unless noted. Summed up:
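P. falciparum HB3 grown in erythrocytes (0.3% parasitemia, 2.5% hematocrit final) with compound for 72 h at 37 C, 5% CO2. Parasite DNA detected by SYBR Green after saponin/triton lysis overnight; normalized to 0.29 uM artemisinin and DMSO.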

Assay [4] can be described thus: qHTS profiling of the MIPE4 collection as inhibitors of Plasmodium falciparum (3D7) proliferation (AID 743344; call rule not given here;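 note: scaled between DMSO vehicle wells and 0.29 µM artemisinin as full inhibition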). The note with it: P. falciparum 3D7 in erythrocytes, SYBR Green DNA fluorescence, 72 h; at 28.5 µM (top of the series). Put shortly: as §1
Assay [5] is described as follows: qHTS Assay for Identifying Gametocytocidal Compounds (AID 743244).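 For max response: % is set by controls: 0 for no effect and ±100 for the full control effect; actives lower the fluorescent signal which means gametocytes are killed.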 Note: potency is the fitted concentration of half-maximal effect. To be noted: P. falciparum 3D7 stage III-V gametocytes, alamarBlue, 72 h; max response: stronger effect = lower value. Summed up: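 Fluorescence at Ex 525/Em 598 nm, recorded 24 h after alamarBlue addition, reports residual metabolic activity of 3D7 gametocytes (stages III–V) following 72 h compound exposure at 37 °C, 5% CO2.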

Assay [6] can be described thus: qHTS assay for cell viability of HEK293 cells (AID 743288). Note: % is set by controls: 0 for no effect and ±100 for the full control effect; nearly all actives have a fitted effect of over 50% in size. To be noted: ATP luminescence (CellTiter-Glo), 18 h; max response: stronger effect = lower value. Summed up: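 The Tox21 protocol used parental HEK293 cells treated for 18 h at 37 C with compounds delivered by pintool; ATP-coupled luminescence after 30 min at room temperature gave viability.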
Assay [7] can be described thus: qHTS assay for cell viability of the p53RE-bla HCT-116 cell line (AID 743292). Note: % is set by controls: 0 for no effect and ±100 for the full control effect; nearly all actives have a fitted effect of over 55% in size. The note with it: p53RE-bla HCT-116 viability, ATP luminescence, 16 h; series mostly up to 95 µM. Summed up:
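CellSensor p53RE-bla HCT-116 cells (4,000/well) pre-incubated 5 h at 37 C, then exposed to compounds in DMSO for 16 h at 37 C. Viability read as ATP content by CellTiter-Glo luminescence after 30 min at room temperature.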

Where “and” joins values, the source holds several entries; their conditions need not be identical. Equal values may be shown once. Records with an inconclusive call do not appear. Calls of active or inactive are those of the source. Unless noted, calls come from the whole dose curve; as a rule, active = well fitted curve in the direction sought with a large enough effect; inconclusive = small, poorly fitted or top-dose-only effect, or another doubt; inactive = no such curve, though single readings can be large; an effect the other way counts as inactive or inconclusive.

On to `C#C[C@]1(O)CC[C@@H]2[C@H]3CCC4=CC(=O)CC[C@H]4[C@H]3C(=C)C[C@@]21CC`, for which the remaining parasite growth % (stronger effect = lower value) in assay [1] was 38.1%. The activity, percent of control in assay [2] is 51.3%. Further, the remaining proliferation (% of control), lower = more inhibition in assay [3] came out at 25.2%. In addition, in assay [4], the parasite growth, % of DMSO control turned out to be 22.9%.

Turning to `OCCOCCOCCO`, the max response in assay [5] is -2.42% (inactive); in assay [6], -2.87% (inactive) and -1.37% (inactive). The compound was called inactive in assay [7].

Regarding `C=Cc1c(C)c2cc3nc(cc4[nH]c(cc5nc(cc1[nH]2)C(C)=C5CCC(=O)OC)c(CCC(=O)O)c4C)[C@@]1(C)C3=CC=C(C(=O)OC)[C@H]1C(=O)OC`, in assay [1], the remaining parasite growth % (stronger effect = lower value) is -0.398% [at 9.63 µM]. The activity, percent of control in assay [2] was 0.912% [at 9.63 µM]. Further, in assay [3], the remaining proliferation (% of control), lower = more inhibition stood at 0.279% [at 9.63 µM].

Take `O=C(O)[C@H]1C(=CCO)O[C@H]2CC(=O)N12`: the parasite growth, % of DMSO control in assay [4] was 93.2%.

`CN(CCO)CC(O)Cn1cnc2c1c(=O)n(C)c(=O)n2C` (configuration not stated) (tested in a mixture with another compound): the max response in assay [5] was 2.62% (inactive); in assay [6], -3.27% (inactive). For the same compound, the compound was called inactive in assay [7].

For `Oc1cccc(O)c1O`, the max response in assay [5] was -2.15% (inactive); in assay [6], -17.5% (inactive). In addition, the outcome in assay [7] was inactive.

On to `Cc1c(N)nc([C@H](CC(N)=O)NC[C@H](N)C(N)=O)nc1C(=O)N[C@H](C(=O)N[C@H](C)[C@@H](O)[C@H](C)C(=O)N[C@H](C(=O)NCCc1nc(-c2nc(C(=O)NCCCCN=C(N)N)cs2)cs1)[C@@H](C)O)[C@@H](O[C@@H]1O[C@@H](CO)[C@@H](O)[C@H](O)[C@@H]1O[C@H]1O[C@H](CO)[C@@H](O)[C@H](OC(N)=O)[C@@H]1O)c1cnc[nH]1`, for which, in assay [5], the max response is -1.54% (inactive) and 0.24% (inactive). Moreover, the remaining parasite growth % (stronger effect = lower value) in assay [1] was 83.7%. In addition, the activity, percent of control in assay [2] worked out at 82.1%. For the same compound, the remaining proliferation (% of control), lower = more inhibition in assay [3] was found to be 67.1%.

On to `OCC(O)CO`, for which the max response in assay [5] is 9.54% (inactive); in assay [6] it was 1.91% (inactive) and -2.54% (inactive). In addition, in assay [7], the outcome was inactive.

Regarding `CC1=CCC2CC1C2(C)C` (configuration not stated), the max response in assay [5] is 3.27% (inactive); in assay [6], -5.13% (inactive). Besides, the compound was called inactive in assay [7].

In the case of `O=C(OCc1ccccc1)c1ccc(O)cc1`, the max response in assay [5] is 1.16% (inactive); in assay [6], -7.01% (inactive). For the same compound, the outcome in assay [7] was inactive.

In the case of `C[C@H]1[C@@H](OC(=O)CCC(=O)O)O[C@@H]2OC3(C)CC[C@H]4[C@H](C)CC[C@@H]1[C@@]24OO3`, the remaining parasite growth % (stronger effect = lower value) in assay [1] is -0.578%. For the same compound, the activity, percent of control in assay [2] is -0.204%. Besides, the remaining proliferation (% of control), lower = more inhibition in assay [3] is -0.191%.

As for `CC1=CC(=O)NS(=O)(=O)O1`, the max response in assay [5] was -2.22% (inactive); in assay [6], -5.77% (inactive) and -0.759% (inactive). Besides, the outcome in assay [7] was inactive.

With `CO[C@H]1O[C@@H]2O[C@@]3(C)CC[C@H]4[C@H](C)CC[C@@H]([C@H]1C)[C@@]24OO3`, the Potency in assay [5] was 83.3 nM (active). For the same compound, the remaining parasite growth % (stronger effect = lower value) in assay [1] is -0.372% [at 57.5 µM]. For the same compound, the activity, percent of control in assay [2] is -0.375% [at 57.5 µM]. Further, in assay [3], the remaining proliferation (% of control), lower = more inhibition is 0.0422% [at 57.5 µM].

As to `CC[C@H]1OC(=O)[C@H](C)[C@@H](O[C@H]2C[C@@](C)(OC)[C@@H](O)[C@H](C)O2)C(C)[C@@H](O[C@@H]2O[C@H](C)C[C@H](N(C)C)[C@@H]2O)[C@](C)(OC)C[C@@H](C)C(=O)[C@H](C)[C@@H](O)[C@]1(C)O` (some centres not stated), in assay [4], the parasite growth, % of DMSO control was determined as 19.7%.

Regarding `O=P(O)(O)O`, the values for the max response in assay [5] and in assay [6] were -3.37% (inactive) and -7.47% (inactive), respectively. Moreover, the result in assay [7] was inactive.

As to `OB(O)O`, the max response in assay [5] was 7.6% (inactive); in assay [6], -3.91% (inactive) and 5.45% (inactive). Further, the result in assay [7] was inactive.

Take `CO`: the max response in assay [5] was 16% (inactive); in assay [6], 1.36% (inactive). Besides, the compound was called inactive in assay [7].

As to `C[Si](C)(C)O[Si](C)(C)C`, the max response is 4.27% (inactive) in assay [5] and -0.467% (inactive) in assay [6]. In addition, in assay [7], the result was inactive.

As for `Nc1ncnc2c1ncn2[C@H]1CC[C@@H](CO)O1`, the max response in assay [6] was -8.27% (inactive) and 0.717% (inactive). Also, the compound was called inactive in assay [7].

`OC[C@H]1O[C@@H]2O[C@H]3[C@H](O)[C@@H](O)[C@@H](O[C@H]4[C@H](O)[C@@H](O)[C@@H](O[C@H]5[C@H](O)[C@@H](O)[C@@H](O[C@H]6[C@H](O)[C@@H](O)[C@@H](O[C@H]7[C@H](O)[C@@H](O)[C@@H](O[C@H]1[C@H](O)[C@H]2O)O[C@@H]7CO)O[C@@H]6CO)O[C@@H]5CO)O[C@@H]4CO)O[C@@H]3CO`: the max response is -7.1% (inactive) in assay [5]; -12.8% (inactive) and 1.56% (inactive) in assay [6]. In assay [7], the result was inactive.

With `CC(C)[C@@H]1CC[C@@H](C)C[C@H]1O`, the max response in assay [5] was 20.4% (inactive); in assay [6], -12.7% (inactive). For the same compound, the outcome in assay [7] was inactive.

With `CCN(CC)CCOCCOC(=O)C(CC)(CC)c1ccccc1`, the remaining parasite growth % (stronger effect = lower value) in assay [1] came to 90.6%. Moreover, the activity, percent of control in assay [2] worked out at 50.9%. Further, in assay [3], the remaining proliferation (% of control), lower = more inhibition is 65.7%.

Regarding `CC(=O)[C@H]1CC[C@H]2[C@@H]3C=CC4=CC(=O)CC[C@@]4(C)[C@H]3CC[C@]12C`, the parasite growth, % of DMSO control in assay [4] was found to be 84.6%.

As to `C/C=C/C=C/C(=O)O`, the max response in assay [5] was -7.74% (inactive); in assay [6], 0.0589% (inactive). For the same compound, the call in assay [7] was inactive.

Consider `NCCO/C=C/[C@H](N)C(=O)O`, for which the max response was -0.535% (inactive) in assay [5] and -5.56% (inactive) in assay [6]. Moreover, the outcome in assay [7] was inactive.

In the case of `CO/N=C(/C(=O)N[C@@H]1C(=O)N2C(C(=O)O)=C(COC(N)=O)CS[C@H]12)c1ccco1`, the max response in assay [6] is 2.57% (inactive). Besides, the compound was called inactive in assay [7].

As for `Nc1ccc(N=Nc2ccccc2)c(N)n1`, the max response in assay [6] is -23.5% (inactive) and -25.3% (inactive). Further, the result in assay [7] was inactive.

For `CC[C@H]1OC(=O)[C@H](C)[C@@H](O[C@H]2C[C@@](C)(OC)[C@@H](O)[C@H](C)O2)[C@H](C)[C@@H](O[C@@H]2O[C@H](C)C[C@H](N(C)C)[C@H]2O)[C@](C)(O)C[C@@H](C)CN(C)[C@H](C)[C@@H](O)[C@]1(C)O`, in assay [6], the max response is -7.47% (inactive). Besides, the result in assay [7] was inactive.
